In PubChem BioAssay (NCI):
This is part of a sample that, as a whole, favours compounds with a hit. Of some 79,000 tested, about 15% had one in any assay. Activity calls are given as the source filed them. Cut-off read from the data, not from the text of the source: active = growth inhibition above about 70%; inactive = the rest.

Legend:
[1] = NCI Yeast Anticancer Drug Screen. Data for the rad52 strain (AID 147);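 note: 0% = growth of vehicle-treated control cultures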; conditions: S. cerevisiae rad52 mutant growth inhibition, active compounds read high
Outline: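 Vehicle-treated cultures served as the reference for growth inhibition of compound-exposed yeast bearing a DNA repair mutation.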

[2] = NCI Yeast Anticancer Drug Screen. Data for the wt1 strain (AID 149);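 note: 0% = growth of vehicle-treated wt1 cultures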; conditions: S. cerevisiae wt1 strain (SPY 50644) growth inhibition, active compounds read high
Outline: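 Growth inhibition read against vehicle controls after compound exposure of the wt1 yeast strain.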

[3] = NCI Yeast Anticancer Drug Screen. Data for the rad50EPP+ strain (AID 151);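 note: 0% = growth of vehicle-treated control cultures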; conditions: S. cerevisiae rad50 mutant strain, active compounds read high
Outline: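 In this screen, rad50EPP+ yeast were exposed to compounds. Growth inhibition was scored against vehicle-treated controls.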

[4] = NCI Yeast Anticancer Drug Screen. Data for the mgt1 strain (AID 153); conditions: S. cerevisiae mgt1 mutant growth inhibition, active compounds read high
Outline: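 mgt1 strain exposed; growth vs vehicle control recorded as inhibition.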

[5] = NCI Yeast Anticancer Drug Screen. Data for the rad50 strain (AID 155);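 note: 0% = growth of vehicle-only cultures of the same strain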; conditions: S. cerevisiae rad50 strain growth inhibition, active compounds read high
Outline: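 Readout: growth inhibition relative to vehicle-treated cultures. Compound exposure was carried out in a genetically defined yeast strain deficient in DNA damage repair.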

[6] = NCI Yeast Anticancer Drug Screen. Data for the mec2-1 strain (AID 157); conditions: S. cerevisiae mec2-1 strain, active compounds read high
Outline: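 Vehicle-treated cultures served as reference for growth inhibition of compound-exposed mec2-1 yeast.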

[7] = NCI Yeast Anticancer Drug Screen. Data for the rad14 strain (AID 159);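 note: 0% = growth of vehicle-treated control cultures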; conditions: S. cerevisiae rad14 strain growth inhibition, active compounds read high
Outline: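 Growth inhibition vs vehicle controls; genetically altered yeast strain (DNA damage repair defect) treated with test compounds.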

[8] = NCI Yeast Anticancer Drug Screen. Data for the sgs1 mgt1 strain (AID 161);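 note: 0% = growth of cultures given vehicle only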; conditions: S. cerevisiae sgs1 mgt1 strain, active compounds read high
Outline: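 Inhibition of yeast growth, normalised to vehicle-treated controls, is reported for a strain bearing genetic alterations in DNA damage repair.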

[9] = NCI Yeast Anticancer Drug Screen. Data for the CLN2oe strain (AID 163);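 note: 0% = growth of vehicle-only control cultures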; conditions: S. cerevisiae CLN2oe strain, active compounds read high
Outline: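 Inhibition relative to vehicle-treated yeast is reported. Cells: strain with genetic alteration in cell-cycle control, grown with compound.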

[10] = NCI Yeast Anticancer Drug Screen. Data for the cln2 rad14 strain (AID 165);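 note: 0% = growth equal to vehicle treated cultures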; conditions: S. cerevisiae cln2 rad14 strain, active compounds read high
Outline: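 Each compound was tested on cln2 rad14 yeast. Inhibition of growth was calculated against vehicle-exposed controls.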

[11] = NCI Yeast Anticancer Drug Screen. Data for the bub3 strain (AID 167); conditions: S. cerevisiae bub3 mutant strain, active compounds read high
Outline: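 Readout: yeast growth inhibition, expressed relative to vehicle-only wells. The test organism is a mutant strain from a panel with lesions in DNA repair or checkpoint genes.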

[12] = NCI Yeast Anticancer Drug Screen. Data for the wt2 strain (AID 169);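 note: 0% = growth of vehicle-treated yeast cultures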; conditions: S. cerevisiae wt2 strain growth inhibition, active compounds read high
Outline: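 Inhibition of yeast growth was determined after compound treatment, normalised to controls receiving only vehicle.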

[13] = NCI Yeast Anticancer Drug Screen. Data for the mlh1 strain (AID 171);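 note: 0% = growth of vehicle-treated control cultures of the same strain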; conditions: S. cerevisiae mlh1 strain growth inhibition, active compounds read high
Outline: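 Vehicle-normalised growth inhibition of a repair- or checkpoint-altered yeast strain following compound treatment.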

[14] = NCI Yeast Anticancer Drug Screen. Data for the sgs1 strain (AID 173);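 note: 0% = growth of vehicle-only control cultures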; conditions: S. cerevisiae sgs1 mutant, active compounds read high
Outline: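 Screen format: yeast with repair or checkpoint alterations, compound exposure, growth read relative to vehicle.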

[15] = NCI Yeast Anticancer Drug Screen. Data for the mlh1 rad18 strain (AID 175); conditions: S. cerevisiae mlh1 rad18 strain growth inhibition, active compounds read high
Outline: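 Vehicle-treated cultures served as the reference for growth inhibition in a yeast strain carrying DNA damage repair alterations exposed to each compound.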

[16] = NCI Yeast Anticancer Drug Screen. Data for the rad18 strain (AID 177); conditions: S. cerevisiae rad18 mutant growth inhibition, active compounds read high
Outline: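 Test articles were incubated with altered yeast defective in DNA damage repair. Results are given as inhibition of growth versus vehicle.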

[17] = at 5.0 µM (retest, dose inferred, filed as 0.5)
[18] = at 50.0 µM (retest, dose inferred, filed as 5.0)

Measured: growth inhibition

CC(C)CCC[C@@H](C)[C@H]1CC[C@H]2[C@@H]3CC[C@H]4C[C@H](N)CC[C@]4(C)[C@H]3CC[C@]12C
inactive: [1]; at 1.2 µM -2% | [1]; at 3.7 µM 2% | [1]; at 11.0 µM -3% | [1]; at 33.0 µM -7% | [1]; at 100.0 µM -6% | [2]; at 1.2 µM -1% | [2]; at 3.7 µM 0% | [2]; at 11.0 µM -3% | [2]; at 33.0 µM -2% | [2]; at 100.0 µM 1% | [3]; at 1.2 µM 0% | [3]; at 3.7 µM 2% | [3]; at 11.0 µM 7% | [3]; at 33.0 µM 7% | [3]; at 100.0 µM 7% | [4]; at 1.2 µM -3% | [4]; at 3.7 µM -2% | [4]; at 11.0 µM -2% | [4]; at 33.0 µM -2% | [4]; at 100.0 µM 2% | [5]; at 1.2 µM 1% | [5]; at 3.7 µM 4% | [5]; [17] -19% | [5]; at 11.0 µM 4% | [5]; at 33.0 µM -2% | [5]; [18] 49% | [5]; at 50.0 µM 27.1% | [5]; at 100.0 µM -2% | [6]; at 1.2 µM 0% | [6]; at 3.7 µM -1% | [6]; [17] -9% | [6]; at 11.0 µM -2% | [6]; at 33.0 µM -2% | [6]; [18] -12% | [6]; at 50.0 µM 46.2% | [6]; at 100.0 µM -3% | [7]; at 1.2 µM -1% | [7]; at 3.7 µM 1% | [7]; at 11.0 µM -1% | [7]; at 33.0 µM -4% | [7]; at 100.0 µM -1% | [8]; [17] -9% | [8]; [18] 53% | [8]; at 50.0 µM -1.6% | [9]; at 1.2 µM -7% | [9]; at 3.7 µM -5% | [9]; at 11.0 µM -4% | [9]; at 33.0 µM -16% | [9]; at 100.0 µM -7% | [10]; [17] -10% | [10]; [18] -3% | [10]; at 50.0 µM 19.2% | [11]; at 1.2 µM -2% | [11]; at 3.7 µM -4% | [11]; [17] -3% | [11]; at 11.0 µM -6% | [11]; at 33.0 µM -4% | [11]; [18] 52% | [11]; at 50.0 µM 15.1% | [11]; at 100.0 µM -2% | [12]; at 1.2 µM 8% | [12]; at 3.7 µM -8% | [12]; at 11.0 µM 6% | [12]; at 33.0 µM -4% | [12]; at 100.0 µM 5% | [13]; at 1.2 µM -2% | [13]; at 3.7 µM -2% | [13]; at 11.0 µM -4% | [13]; at 33.0 µM -7% | [13]; at 100.0 µM -3% | [14]; at 1.2 µM -3% | [14]; at 3.7 µM -22% | [14]; at 11.0 µM 6% | [14]; at 33.0 µM 6% | [14]; at 100.0 µM 13% | [15]; [17] 2% | [15]; [18] 55% | [15]; at 50.0 µM 39.9% | [16]; at 1.2 µM -1% | [16]; at 3.7 µM 0% | [16]; at 11.0 µM 3% | [16]; at 33.0 µM -6% | [16]; at 100.0 µM 3%

NC(CCCCCCCCCCCCC(N)C(=O)c1ccccc1)C(=O)c1ccccc1 (stereo unspecified)
inactive: [1]; at 1.2 µM -3% | [1]; at 3.7 µM -4% | [2]; at 1.2 µM -4% | [2]; at 3.7 µM -12% | [3]; at 1.2 µM -2% | [3]; at 3.7 µM -1% | [3]; at 11.0 µM -2% | [3]; at 33.0 µM -1% | [3]; at 100.0 µM -3% | [4]; at 1.2 µM -5% | [4]; at 3.7 µM -9% | [4]; at 11.0 µM 17% | [4]; at 33.0 µM 39% | [5]; at 1.2 µM -3% | [5]; at 3.7 µM -6% | [5]; [17] -9% | [5]; at 50.0 µM -5.55% | [6]; at 1.2 µM -6% | [6]; at 3.7 µM -15% | [6]; [17] -15% | [6]; at 11.0 µM 43% | [6]; at 33.0 µM 61% | [6]; at 50.0 µM -9.95% | [7]; at 1.2 µM -6% | [7]; at 3.7 µM -12% | [7]; at 11.0 µM 38% | [7]; at 33.0 µM 62% | [8]; [17] -10% | [8]; at 50.0 µM -12.2% | [9]; at 1.2 µM -9% | [9]; at 3.7 µM -20% | [9]; at 11.0 µM 52% | [10]; [17] -26% | [10]; at 50.0 µM -32.3% | [11]; at 1.2 µM -3% | [11]; at 3.7 µM 0% | [11]; [17] 4% | [11]; at 50.0 µM -2.55% | [12]; at 1.2 µM -4% | [12]; at 3.7 µM -8% | [13]; at 1.2 µM -4% | [13]; at 3.7 µM -10% | [13]; at 11.0 µM 59% | [14]; at 1.2 µM -5% | [14]; at 3.7 µM -7% | [15]; [17] -8% | [15]; [18] -13% | [15]; at 50.0 µM -10.4% | [16]; at 1.2 µM -6% | [16]; at 3.7 µM -9% | [16]; at 11.0 µM 41%
active: [1]; at 11.0 µM 88% | [1]; at 33.0 µM 92% | [1]; at 100.0 µM 96% | [2]; at 11.0 µM 75% | [2]; at 33.0 µM 95% | [2]; at 100.0 µM 95% | [4]; at 100.0 µM 94% | [5]; at 11.0 µM 81% | [5]; at 33.0 µM 85% | [5]; [18] 88% | [5]; at 100.0 µM 93% | [6]; [18] 92% | [6]; at 100.0 µM 91% | [7]; at 100.0 µM 96% | [8]; [18] 94% | [9]; at 33.0 µM 91% | [9]; at 100.0 µM 95% | [10]; [18] 92% | [11]; at 11.0 µM 74% | [11]; at 33.0 µM 95% | [11]; [18] 94% | [11]; at 100.0 µM 91% | [12]; at 11.0 µM 83% | [12]; at 33.0 µM 96% | [12]; at 100.0 µM 96% | [13]; at 33.0 µM 94% | [13]; at 100.0 µM 93% | [14]; at 11.0 µM 82% | [14]; at 33.0 µM 96% | [14]; at 100.0 µM 95% | [16]; at 33.0 µM 96% | [16]; at 100.0 µM 96%
